Screens (PubChem)
Vaccinia Venus – inhibitors of vaccinia virus (Venus reporter); Vaccinia virus Venus reporter expression, fluorescence; Potency, µM (doses to about 36.5 µM), most hits filed as inhibitors; actives 0.46% (n = 330,000); calls by dose curve; tested in A549 cells; further: nearly all actives have a fitted effect of over 30% in size
LASV entry inh – inhibitors of Lassa virus binding or cell entry; Lassa virus pseudotype entry inhibition, cell reporter; Potency, µM (top dose mostly 37.9 µM), usual class: inhibitors; actives 1.2% (n = 300,000); AID 540256; calls by dose curve; tested in HEK293 cells; further: nearly all actives have a fitted effect of over 50% in size
VACV mCherry inh – inhibitors of vaccinia virus infection (mCherry reporter signal); Vaccinia virus mCherry reporter infection, fluorescence; Potency, µM (highest dose often 36.5 µM), hits mostly inhibitors; actives 0.63% (n = 310,000); calls by dose curve; tested in A549 cells; further: nearly all actives have a fitted effect of over 35% in size
HCMV inh – inhibitors of human cytomegalovirus. HFF cells, HCMV-luciferase reporter, 72 h; hits give low values. actives 4.5% (n = 410,000). activity change, negative = inhibition, % at 57.5 µM; in the data active means activity change below about -60%; inconclusive means no clear call, values can overlap the other calls; inactive means above about -39%
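After 16 h attachment at 37C, HFF cells received test compound and HCMV-luciferase (1 PFU/cell); reporter luminescence read 72 h later, data normalized against buffer-only and known inhibitor Salinomycin.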
FMDV antiviral – blocks foot and mouth disease virus. FMDV antiviral cell-based qHTS. Potency, µM (titrated, usually from 57.9 µM), most hits filed as inhibitors. actives 1.2% (n = 410,000). AID 1159524; calls by dose curve; tested in HEK293T cells; further: read-out not given here; nearly all actives have a fitted effect of over 45% in size
MARV entry inh – inhibitors of Marburg virus binding or cell entry | Potency, µM (series often up to 37.8 µM), hits mostly inhibitors | AID 540276 | actives 1.8% (n = 300,000) | Marburg virus pseudotyped entry inhibition, cell reporter; calls by dose curve; tested in HEK293 cells
Of the large screens only hits and unclear results are named; the others gave an inactive call; ! = a repeat was not active. Only some compounds are listed: those with a hit (about 6.5% of all), similar ones and a draw of the others.

CCOc1ccc(/C=C/C2=CC(C)(C)NC(=S)N2)cc1	Vaccinia Venus inconclusive, VACV mCherry inh inconclusive, HCMV inh -93.8
O=C(NCc1cccs1)c1nc2c(nnn2Cc2ccccc2Cl)c(=O)[nH]1	Vaccinia Venus 7.08µM, LASV entry inh 11.2µM, VACV mCherry inh inconclusive, HCMV inh -102.3, FMDV antiviral inconclusive, MARV entry inh inconclusive
CCOc1cc(/C=N\Nc2ccc([N+](=O)[O-])cc2)ccc1OCC(=O)Nc1ccc(C)c(C)c1	HCMV inh inconclusive (no result: VACV mCherry inh)
COc1cccc(Nc2nc(NCC3CCCO3)c3ccccc3n2)c1 (centres undefined)	Vaccinia Venus inconclusive, LASV entry inh inconclusive, VACV mCherry inh inconclusive, HCMV inh inconclusive, FMDV antiviral 20µM, MARV entry inh inconclusive
Cc1ccsc1/C=C1\CCC(C2CCCC2)C1=O (centres undefined)	LASV entry inh inconclusive, MARV entry inh 7.9µM
COc1ccc([C@]23Cc4cc(OC)c(OC)cc4[C@H](O2)C2=C(CC(C)(C)CC2=O)O3)cc1	none (no result: Vaccinia Venus, LASV entry inh, VACV mCherry inh, HCMV inh, FMDV antiviral)
CCN(C(=O)CN1c2ccccc2CC1C)c1c(N)n(Cc2ccccc2)c(=O)[nH]c1=O (centres undefined)	HCMV inh -64.0, MARV entry inh inconclusive
COc1ccc(/C=C\c2onc(C)c2S(=O)(=O)N2CCC(C(=O)Nc3cccc(Cl)c3)CC2)cc1	HCMV inh inconclusive
CCc1nnc(NC(=O)c2ccc(S(=O)(=O)N3CCCC3)cc2)s1	none (no result: LASV entry inh)
O=C1CC(c2cc(Br)ccc2F)c2cc3c(cc2N1)CCC3 (centres undefined)	LASV entry inh inconclusive, HCMV inh -73, MARV entry inh inconclusive (no result: Vaccinia Venus, VACV mCherry inh)
COc1ccccc1NC(=S)NN=C(C)c1ccccn1	Vaccinia Venus inconclusive, LASV entry inh 0.282µM, VACV mCherry inh inconclusive, HCMV inh -101.6, MARV entry inh inconclusive
Nc1cc(=O)n(Cc2ccccc2)c(N)c1C(=O)NCc1ccccc1	none (no result: Vaccinia Venus, LASV entry inh, VACV mCherry inh, FMDV antiviral, MARV entry inh)
O=C(Cn1c(=O)n(CCc2ccccc2)c(=O)c2c3c(sc21)CCCC3)Nc1ccc(F)c(F)c1	FMDV antiviral inconclusive
Cc1cc(C(=O)NCc2cc(F)cc3c2OCOC3)nn1C	none
CC(=O)N1CCCC(c2cc(C(=O)Nc3ccccc3)no2)C1 (centres undefined)	HCMV inh -73, FMDV antiviral 35µM (no result: LASV entry inh, MARV entry inh)
COc1ccc(NC(=O)C2CCN(c3cnccn3)CC2)cc1Cl	HCMV inh -60!, MARV entry inh inconclusive
N/C(=N\N=Cc1ccc2c(c1)OCO2)NN=Cc1ccc2c(c1)OCO2	HCMV inh -73, MARV entry inh inconclusive
COCCNC(=O)/C(=C/c1ccccc1Cl)c1ccccc1	LASV entry inh inconclusive, HCMV inh -77.0
CCCN1CCc2cccc3c2[C@H]1Cc1ccc(O)c(O)c1-3	LASV entry inh inconclusive, MARV entry inh inconclusive (no result: HCMV inh)
O=C(C[n+]1cc(Br)cc2ccccc21)c1ccc(Br)cc1	MARV entry inh inconclusive
CCOc1ccc(N(CC(=O)NC2CC3CCC2C3)S(=O)(=O)c2ccc(C)cc2)cc1 (centres undefined)	none (no result: Vaccinia Venus, LASV entry inh, VACV mCherry inh, MARV entry inh)
Cc1ccc(C(Nc2ccccn2)c2ccc3cccnc3c2O)cc1 (centres undefined)	Vaccinia Venus inconclusive, LASV entry inh inconclusive, VACV mCherry inh 11µM, HCMV inh -64, MARV entry inh inconclusive
Cc1cc(C)cc(NC(=O)CSc2nc3c([nH]c4ccccc43)c(=O)n2-c2ccc(F)cc2)c1	HCMV inh -88 (no result: MARV entry inh)
COc1cccc(CN(C)C[C@@H]2OCc3ccccc3-c3c(n(C)c4ccccc34)C(=O)N([C@@H](C)CO)C[C@H]2C)c1	Vaccinia Venus inconclusive, VACV mCherry inh inconclusive, HCMV inh -105, FMDV antiviral inconclusive (no result: LASV entry inh, MARV entry inh)
CCOc1ccc(N(CC(=O)NC2CCCC2)S(=O)(=O)c2ccccc2)cc1	HCMV inh -64
Fc1ccc(Nc2nc(N3CCOCC3)nc(N3CCOCC3)n2)cc1	LASV entry inh inconclusive, MARV entry inh 7.1µM
COC1=CC2C(=O)C(C(c3ccccc3)C2C)C1(O)c1cccc(OC)c1 (centres undefined)	none (no result: Vaccinia Venus, LASV entry inh, VACV mCherry inh, HCMV inh, FMDV antiviral)
COc1ccc2ccccc2c1CN1CCCC(n2cc(C(=O)N3CCCC3)nn2)C1 (centres undefined)	none (no result: LASV entry inh, HCMV inh, MARV entry inh)
COc1ccc(/C=C/C(=O)O/N=C(\N)c2ccccn2)cc1OC	LASV entry inh inconclusive, MARV entry inh inconclusive
Cc1cccc(-n2ncc3c2CCCC3NC(=O)CCN2CCCO2)c1C (centres undefined)	LASV entry inh inconclusive, HCMV inh -76, MARV entry inh inconclusive
COc1ccc(/C=C/C(=O)Nc2ccccc2C(=O)N2CCCC2)cc1	none (no result: Vaccinia Venus, VACV mCherry inh)
O=C1CC(C(=O)N2CCN(c3ccccc3Cl)CC2)CN1Cc1ccccc1 (centres undefined)	none (no result: Vaccinia Venus, LASV entry inh, VACV mCherry inh, MARV entry inh)
Cc1ccc(CCC(=O)Nc2cc(Cl)ccc2Cl)o1	HCMV inh -97.3
CCCCCCN1C[C@H](n2cc(-c3ccc(F)cc3)nn2)[C@@H](O)C[C@@H]1c1ccc(C)cc1	Vaccinia Venus inconclusive, VACV mCherry inh 28µM, HCMV inh -81 (no result: LASV entry inh, MARV entry inh)
CC(C)(C=O)C1=CC(=O)c2ccccc2C1=O	LASV entry inh inconclusive, FMDV antiviral 35.5µM, MARV entry inh inconclusive
N#CC(=C1C=C(Br)C(=NO)C=C1Cl)c1ccc(Cl)cc1	FMDV antiviral inconclusive (no result: LASV entry inh, MARV entry inh)
COc1ccc(NS(=O)(=O)c2cccc(C(=O)NNC(=O)c3cc(C)oc3C)c2)cc1	HCMV inh -101
CCCC(=O)OC[C@H]1CN(C2CCCC2)S(=O)(=O)c2c(Oc3ccc(F)cc3)cccc2O1	none (no result: Vaccinia Venus, LASV entry inh, VACV mCherry inh, FMDV antiviral, MARV entry inh)
CC(=O)OC(/C(O)=C(\C#N)c1nc2ccccc2[nH]1)c1ccccc1 (centres undefined)	VACV mCherry inh inconclusive, HCMV inh -96 (no result: FMDV antiviral)
c1ccc2c(NCC3CCCO3)nc(N3CCCCC3)nc2c1 (centres undefined)	HCMV inh inconclusive (no result: Vaccinia Venus, LASV entry inh, VACV mCherry inh, MARV entry inh)
CC(=O)Nc1ccc(NC(=O)Cn2c(=O)n(-c3ccc(C)cc3)c(=O)c3oc4ccccc4c32)cc1	LASV entry inh inconclusive, HCMV inh -64.9, MARV entry inh inconclusive
C/C(=N\NC(=S)Nc1ccc(C)cc1)c1cccc(N)c1	none
CNCC(O)Cn1c2c(c3ccccc31)CCCC2 (centres undefined)	MARV entry inh inconclusive (no result: Vaccinia Venus, VACV mCherry inh)
CSCCC(NC(=O)OCc1ccccc1)C(=O)NC(Cc1c[nH]c2ccccc12)C(=O)O (centres undefined)	none (no result: Vaccinia Venus, LASV entry inh, VACV mCherry inh, FMDV antiviral, MARV entry inh)
COc1cc(/C=N/NC(=O)c2ccncc2)ccc1OC(=O)c1cccc(Br)c1	none
CCN(Cc1ccccc1)C(c1ccc(C)cc1)c1nnnn1C(C)(C)C (centres undefined)	FMDV antiviral inconclusive (no result: VACV mCherry inh)
CC1CCN(S(=O)(=O)c2ccc(C(=O)Nc3nnc(C4CC4)o3)cc2)CC1	LASV entry inh inconclusive, VACV mCherry inh inconclusive, MARV entry inh inconclusive
COc1ccc(Nc2nc(N3CCOCC3)nc(N3CCOCC3)n2)cc1	none (no result: Vaccinia Venus, LASV entry inh, VACV mCherry inh, MARV entry inh)
Cc1[nH]nc2c1C(C1CC=CCC1)C(C#N)=C(N)O2 (centres undefined)	FMDV antiviral 25µM (no result: VACV mCherry inh)
O=C(Nc1ccccc1C(F)(F)F)N1CCC2(CC1)Oc1ccccc1C(=O)N2Cc1ccccc1F	HCMV inh -74, MARV entry inh inconclusive (no result: LASV entry inh)
CCNc1nc(NCC)n2c(SC(C(=O)Nc3cc(C)ccc3C)c3ccccc3)nnc2n1 (centres undefined)	FMDV antiviral inconclusive
